Source: PubChem (The Scripps Research Institute Molecular Screening Center)
FBW7 act: FBW7 E3 ligase activators, primary screen, biochemical, AlphaScreen, human | actives 0.13% (n = 650,000) | F-box/WD repeat-containing protein 7 (Homo sapiens), Q969H0 | AlphaScreen FBW7–phospho-cyclin E peptide binding, activator screen | normalized activity (activation), % at 26.1 µM; in the data active = normalized activity above about 1.9%;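 also: purified mutant Fbw7 with reduced substrate affinity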
TEAD-YAP block: TEAD-YAP interaction inhibition, primary screen, TEAD-YAP interaction inhibitor project, luminescence, HEK-TIYL cells. actives 1.4% (n = 640,000). inhibition, % at 9.12 µM. TEAD-Gal4/YAP UAS-luciferase luminescence; in the data active = inhibition above about 32%;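 also: 0% = median of test compound wells and 100% = reference inhibitor wells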
MITF primary: MITF inhibitors, primary screen, biochemical, AlphaScreen, human | AlphaScreen MITF homodimerization, bead proximity signal | AID 1259374, 2018 | inhibition, % at 2.6 µM | Microphthalmia-associated transcription factor (Homo sapiens), O75030 | actives 0.91% (n = 650,000); in the data active = inhibition above about 50%;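 also: 0% = vehicle wells with protein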
GPR151 activ: activators of human GPR151, primary screen, cell-based, PathHunter beta-arrestin, luminescence | actives 1% (n = 650,000) | PathHunter beta-arrestin GPR151 cells | G-protein coupled receptor 151 (Homo sapiens), Q8TDV0 | activation, % at 11.2 µM; in the data active = activation above about 4.9%;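 also: 0% = median of compound wells and 100% = cells with positive control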
Target sequence (Q8TDV0 whole entry, looked up): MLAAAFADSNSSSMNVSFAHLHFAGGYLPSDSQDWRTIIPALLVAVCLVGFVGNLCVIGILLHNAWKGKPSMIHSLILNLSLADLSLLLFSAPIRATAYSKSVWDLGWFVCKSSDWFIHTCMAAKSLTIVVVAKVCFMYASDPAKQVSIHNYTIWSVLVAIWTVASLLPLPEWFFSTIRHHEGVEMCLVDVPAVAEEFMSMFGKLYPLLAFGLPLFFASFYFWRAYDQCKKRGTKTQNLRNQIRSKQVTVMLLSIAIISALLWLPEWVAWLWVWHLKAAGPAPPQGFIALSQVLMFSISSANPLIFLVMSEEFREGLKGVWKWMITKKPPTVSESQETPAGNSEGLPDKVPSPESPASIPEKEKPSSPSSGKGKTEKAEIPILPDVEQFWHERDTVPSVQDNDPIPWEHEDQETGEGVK
MITF confirm: MITF inhibitors, retest of hits, confirmation, biochemical, AlphaScreen, triplicate. shares compounds with MITF primary. AlphaScreen MITF homodimerization, biotin/His-MITF beads. inhibition, % at 2.6 µM. actives 16% (n = 4,700). AID 1259372, 2018;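 active = inhibition above a cutoff derived from the DMSO control wells, cut at about 28% in these data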;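 also: 0% = MITF dimer wells with DMSO only; inhibitors lower the bead chemiluminescence by keeping MITF from dimerizing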
AlphaScreen DR: AlphaScreen optical interference compounds, dose response, counter-screen, biochemical, HTS; shares compounds with MITF primary; AlphaScreen optical interference counterscreen, cell-free; IC50, µM; actives 6% (n = 480); call rule not given here
AlphaScreen intf2: AlphaScreen optical interference compounds, counter-screen for MITF inhibitor project, biochemical, triplicate | shares compounds with MITF primary | LysRS AlphaScreen counterscreen, signal interference | inhibition, % at 2.6 µM | actives 7.6% (n = 4,700) | AID 1259376, 2018;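 active = inhibition above a cutoff derived from the DMSO control wells, cut at about 30% in these data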
Starred values were filed as active, the others as inactive; x = not tested or not shown. The list is not random: actives were taken first. Their share in the collection is about 3.4%.

SMILES | FBW7 act | TEAD-YAP block | MITF primary | GPR151 activ | MITF confirm | AlphaScreen intf2 | others
CCOC(=O)N1CCN(c2cc(Nc3ccc(OC)cc3)c3c4c(onc24)-c2ccccc2C3=O)CC1 | 0 | 0 | -6 | 0 | x | x
Cc1cnc(Nc2ncccn2)nc1Nc1ccc(N2CCOCC2)cc1 | 0 | 1 | 2 | 0 | x | x
CCn1c2ccccc2c2cc(CN3CCN(Cc4ccc(OC)c(Br)c4)CC3)ccc21 | -1 | 1 | 60* | 0 | 14 | 19
COc1cc(C(=O)Nc2sc3c(c2C#N)CCC(C)C3)cc(OC)c1OC (stereo not drawn) | 1 | 9 | 9 | 0 | x | x
CCn1c(=O)cc(SCC(=O)NC(C)C)c2ccccc21 | 0 | 4 | 2 | 0 | x | x
COc1ccc(CN2CCN(Cc3ccccc3OC)CC2)c(OC)c1 | 0 | 4 | 78* | 1 | 9 | 15
O=C(O)c1cc(C(=O)O)cc(-c2ccc(/C=N\n3cnnc3)o2)c1 | 0 | 9 | 63* | -1 | 38* | 6 | AlphaScreen DR=>6.5
COc1cc2nc(CN(C)Cc3cc(C)no3)nc(N)c2cc1OC | 0 | -31 | 17 | 3 | x | x
COc1ccc(NC(=O)NCc2ccncc2)cc1 | 0 | -4 | -4 | 2 | x | x
Cc1cc(Cl)cc(Br)c1OCCCCn1cncn1 | 0 | 9 | 63* | -1 | 0 | -4
c1ccc(CNc2nc(Nc3cnccn3)nc3c2ncn3-c2ccsc2)cc1 | 0 | 14 | -4 | -1 | x | x
O=C(N/N=C/c1ccccc1Cl)c1cccs1 | 0 | -53 | -2 | -4 | x | x
CCCN1CCC(N2CCN(S(=O)(=O)c3ccc(F)cc3)CC2)CC1 | 0 | 12 | 54* | 1 | 9 | 11
CCOc1cc(S(=O)(=O)NCc2ccc3c(c2)OCO3)ccc1Cl | 0 | 13 | 8 | -1 | x | x
O=S(=O)(Nc1cccc2cccnc12)c1ccccc1O | 0 | 72* | 60* | 1 | 87* | 101*
COc1ccccc1C(=O)NCCn1cc(SCC(=O)N2CCc3ccccc32)c2ccccc21 | 0 | -19 | 0 | 0 | x | x
OCCCNc1ccc2ncc(-c3ccccc3Cl)n2n1 | 0 | 8 | 85* | 2 | 13 | 17
Cc1cc(C)c2c(c1)OC(N)(C(Cl)(Cl)Cl)CC2=O (stereo not drawn) | 0 | 7 | 10 | 0 | x | x
Clc1cccc(N2CCN(Cc3nnnn3Cc3ccccc3)CC2)c1 | 0 | -9 | -3 | -2 | x | x
CCOc1c(Br)ccc2c1sc1nc[nH]c(=O)c12 | 0 | 4 | -1 | 0 | x | x
CCNC(=O)/C(C#N)=C/c1ccc(Cl)c(Cl)c1 | 0 | 0 | 53* | 1 | -1 | 6
CCc1ccc(CN2CCN(C(=O)c3ccccc3F)CC2)cc1 | 0 | 16 | 51* | 0 | 8 | 10
Cc1ccc(OCCOCCN2CCN(C)CC2)c(C)c1 | 0 | -1 | 65* | 2 | 12 | 20
c1ccc(-c2ccccc2OCCN2CCOCC2)cc1 | 0 | -2 | 78* | 1 | 6 | 4
Cc1cc2c(s1)c1cnn(CCN3CCCC3)c(=O)c1n2C | 0 | -8 | 0 | 0 | x | x
SMILES | FBW7 act | TEAD-YAP block | MITF primary | GPR151 activ | MITF confirm | AlphaScreen intf2 | others
COc1cc(CNc2ccccc2)cc2c1OCO2 | 0 | -5 | 62* | 0 | -1 | -4
O=C(Nc1c2c(nn1-c1ccc([N+](=O)[O-])cc1)CSC2)c1ccc(Cl)cc1 | 0 | -3 | 7 | 0 | x | x
CC(C)n1cnc2c(NCc3ccccc3)nc(-c3ccc(C(=O)N4CCN(C)CC4)cc3)nc21 | 0 | -3 | 11 | 0 | x | x
NC(=O)Cn1nnc(-c2ccccc2NC(=O)C2CCCCC2)n1 | 0 | 2 | 84* | -1 | 12 | 11
CCOC(=O)c1c(NC(=O)C(F)(F)F)sc(C(=O)Nc2ccccc2)c1C | 0 | 29 | 55* | -4 | 0 | 1
CC(=O)c1cccc(N2C(=O)c3ccc(C(=O)OCC(=O)c4ccc([N+](=O)[O-])cc4)cc3C2=O)c1 | 0 | -3 | 60* | 1 | 21 | 26
Cc1ccc2c(c1)C(C)CC(C)(C)N2C(=O)CNCCN1CCOCC1 (stereo not drawn) | 0 | -8 | 87* | 0 | 10 | 23
Cc1ccc2cc(CN(C(=O)Nc3ccccc3)C3CCCC3)c3nnnn3c2c1 | 0 | 11 | 65* | 0 | 3 | 11
O=c1cc(CN2CCN(c3ccc(F)cc3)CC2)occ1OCc1ccc(Cl)cc1 | 0 | 5 | 18 | -2 | x | x
CCN(CC)C(=O)c1sc(NC(=O)c2cccnc2)c(C(=O)OC)c1C | 0 | -3 | 14 | 0 | x | x
CCC1CN(CC(=O)NC2C3CC4CC(C3)CC2C4)Cc2cc(OC)ccc2O1 (stereo not drawn) | 0 | -5 | 60* | 1 | -1 | 6
COc1cc(CN2CCN(Cc3ccc(F)cc3)CC2)cc2c1OCO2 | 0 | 6 | 76* | 0 | 4 | 12
COC(=O)CN(c1ccccn1)S(=O)(=O)c1ccccc1 | 0 | 4 | 61* | 0 | -6 | -8
Cc1nc2ccccc2nc1OCc1nnc(-c2ccccc2Br)o1 | 0 | -8 | 1 | 2 | x | x
COc1cc2c(cc1OC)C(COc1ccc(F)cc1)N(C(=O)c1ccccc1C)CC2 (stereo not drawn) | 0 | -14 | -5 | 1 | x | x
Cc1cc(C)c(C2C(C#N)=C(N)Oc3n[nH]c(C)c32)cc1CSc1ccc(Br)cc1 (stereo not drawn) | -1 | -10 | 99* | 1 | -9 | -9
CCNc1nc(NCCOc2ccccc2)c2ncn(C3CCCCC3)c2n1 | 0 | -14 | 54* | 3 | 3 | 7
COc1ccc(NC(=O)CN(C)CC(=O)Nc2cccc(C(C)=O)c2)cc1 | 0 | 1 | 58* | 1 | -1 | 5
CCOC(=O)C1CCN(Cc2ccc(O)c3ncccc23)CC1 | -2 | 55* | 72* | 0 | 114* | 100*
Cc1ccc(CN2CCNC(=O)C2CC(=O)N2CCCN(Cc3cccs3)CC2)o1 (stereo not drawn) | 0 | 9 | 3 | -1 | x | x
CCOc1ccc(N=c2sc(C3=c4ccccc4=NC3=O)c(O)n2-c2ccc(OCC)cc2)cc1 | 0 | 0 | 113* | 3 | 10 | 18
CN(CC(=O)Nc1c2c(nc3ccccc13)N(C)CC2)Cc1ccccc1 | 0 | 22 | 65* | 4 | -6 | -7
